A short description of experiment [1]: antimalarial activity against Dd2 strain (AID 2302;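 active = growth inhibition above 50% at the single 2 µM test dose, taken to imply half-maximal potency below 2 µM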;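 note: 0% = DMSO untreated growth and 100% = chloroquine plus artemisinin killed control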). The conditions noted are these: P. falciparum Dd2 in RBCs, LDH growth readout, 72 h; at 2 µM; active compounds read high.
Experiment [2] in a line: HepG2 cytotoxicity, primary screen, cytotoxicity control for P. falciparum antimalarial project, cell-based, ATP luminescence (AID 2303;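 active = inhibition above 50%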;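 note: 0% = DMSO wells and 100% = digitonin-killed cells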). The following applies: HepG2 viability, 24-48 h, at 10 µM, active compounds read high.
The target in experiment [3] is L-lactate dehydrogenase (Plasmodium falciparum (isolate CDC / Honduras)) (UniProt Q27743). The experiment is described as follows: PfLDH activity inhibition – cell lysate, 3D7 strain, counter-screen for P. falciparum growth inhibition project (AID 2304).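 Note: 0% = vehicle and 100% = reference inhibitor.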 The following applies: P. falciparum 3D7 crude extract, LDH APAD/NBT absorbance; at 2 µM; active compounds read high. (The purpose of a counterscreen is to sort out artefacts and off-target activity.)
L-lactate dehydrogenase (Plasmodium falciparum (isolate CDC / Honduras)), sequence (Q27743 whole entry, looked up): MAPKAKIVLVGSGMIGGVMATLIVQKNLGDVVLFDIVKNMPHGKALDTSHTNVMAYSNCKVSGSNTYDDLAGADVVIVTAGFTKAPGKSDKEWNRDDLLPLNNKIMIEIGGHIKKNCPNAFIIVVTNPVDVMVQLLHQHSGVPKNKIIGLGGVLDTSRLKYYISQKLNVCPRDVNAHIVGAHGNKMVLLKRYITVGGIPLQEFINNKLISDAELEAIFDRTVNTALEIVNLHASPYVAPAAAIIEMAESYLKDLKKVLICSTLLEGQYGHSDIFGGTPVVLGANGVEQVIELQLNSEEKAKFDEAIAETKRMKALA

Experiment [4] is described as follows: inhibition of 3D7 malaria parasite growth – strain 3D7 (AID 2306).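 Note: 0% = DMSO wells and 100% = chloroquine plus artemisinin control wells.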 The conditions noted are these: P. falciparum 3D7 erythrocytic growth, LDH absorbance, 72 h; at 2 µM; active compounds read high.
Experiment [5] deals with Calcium-dependent protein kinase 1 (Plasmodium falciparum (isolate 3D7)) (UniProt P62344). The experiment is described as follows: PfCDPK1 kinase inhibitors, biochemical, TCAMS library (AID 1159585; cut-off not given, nearly all actives have IC50 up to about 0.98 µM;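 note: inhibitors leave more ATP so luminescence rises with inhibition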). The following applies: recombinant PfCDPK1, Kinase-Glo ATP depletion luminescence. For orientation: Kinase-Glo reads ATP consumption through a luciferase reaction.
Calcium-dependent protein kinase 1 (Plasmodium falciparum (isolate 3D7)), sequence (P62344 whole entry, looked up): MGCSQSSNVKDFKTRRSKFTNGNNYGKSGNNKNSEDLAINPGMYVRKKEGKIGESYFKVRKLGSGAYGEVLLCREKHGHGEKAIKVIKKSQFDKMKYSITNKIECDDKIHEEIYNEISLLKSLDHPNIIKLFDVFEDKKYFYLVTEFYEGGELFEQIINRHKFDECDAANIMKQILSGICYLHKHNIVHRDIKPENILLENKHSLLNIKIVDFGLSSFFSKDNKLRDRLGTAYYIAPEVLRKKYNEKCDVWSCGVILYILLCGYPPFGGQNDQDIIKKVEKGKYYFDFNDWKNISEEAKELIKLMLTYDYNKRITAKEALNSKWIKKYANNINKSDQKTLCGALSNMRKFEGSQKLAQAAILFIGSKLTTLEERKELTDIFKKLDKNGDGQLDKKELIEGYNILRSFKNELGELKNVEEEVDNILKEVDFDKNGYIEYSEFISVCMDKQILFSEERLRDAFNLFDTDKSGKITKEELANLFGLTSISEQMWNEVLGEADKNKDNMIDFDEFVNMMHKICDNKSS
Experiment [6] concerns the target Plasmodium falciparum protein kinase 6 (PK6, PF3D7_1337100) (UniProt Q8IDW1). The experiment is described as follows: PfPK6 kinase inhibitors, biochemical, TCAMS library (AID 1159586). The conditions noted are these: recombinant PfPK6, Kinase-Glo ATP depletion luminescence.
For experiment [7], the target named is Protein kinase 7 (PK7), Plasmodium falciparum 3D7 (PF3D7_0213400) (UniProt Q7YTF7). Description: inhibition of Plasmodium PK7 catalytic activity – biochemical, TCAMS antimalarial set, Kinase-Glo luminescence (AID 1159587). The conditions noted are these: recombinant PfPK7, Kinase-Glo ATP depletion luminescence.
Protein kinase 7 (PK7), Plasmodium falciparum 3D7 (PF3D7_0213400), sequence (Q7YTF7 1-343): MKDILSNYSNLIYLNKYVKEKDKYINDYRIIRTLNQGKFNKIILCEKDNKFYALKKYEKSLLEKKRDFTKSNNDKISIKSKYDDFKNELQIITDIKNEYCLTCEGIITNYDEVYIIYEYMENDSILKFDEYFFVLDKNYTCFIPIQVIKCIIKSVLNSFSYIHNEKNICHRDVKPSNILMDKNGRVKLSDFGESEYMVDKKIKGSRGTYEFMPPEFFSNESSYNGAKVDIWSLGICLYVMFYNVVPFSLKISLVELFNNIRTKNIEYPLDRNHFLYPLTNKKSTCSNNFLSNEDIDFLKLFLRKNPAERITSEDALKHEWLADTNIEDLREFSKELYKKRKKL
Experiment [8] has as its target Calcium-dependent protein kinase 4 (Plasmodium falciparum (isolate 3D7)) (UniProt Q8IBS5). The experiment is described as follows: PfCDPK4 kinase inhibitors, biochemical, TCAMS library (AID 1159588; cut-off not given, nearly all actives have IC50 up to about 0.91 µM). The conditions noted are these: recombinant PfCDPK4, Kinase-Glo ATP depletion luminescence.

Unmarked numbers belong to inactive results. For some of these results: Entries with a potency or affinity are not part of this list. Calls of active or inactive are those of the source. Unless noted, the rule behind the calls is not given here.

Plasmodium falciparum protein kinase 6 (PK6, PF3D7_1337100), sequence (Q8IDW1 1-305): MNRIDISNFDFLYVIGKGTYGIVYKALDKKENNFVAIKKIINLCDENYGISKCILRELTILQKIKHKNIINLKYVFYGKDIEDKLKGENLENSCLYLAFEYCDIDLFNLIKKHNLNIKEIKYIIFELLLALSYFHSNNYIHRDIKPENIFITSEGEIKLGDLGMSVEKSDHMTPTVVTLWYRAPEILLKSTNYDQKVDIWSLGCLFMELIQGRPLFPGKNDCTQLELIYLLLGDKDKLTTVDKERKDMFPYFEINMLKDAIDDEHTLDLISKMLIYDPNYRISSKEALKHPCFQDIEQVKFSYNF
Calcium-dependent protein kinase 4 (Plasmodium falciparum (isolate 3D7)), sequence (Q8IBS5 whole entry, looked up): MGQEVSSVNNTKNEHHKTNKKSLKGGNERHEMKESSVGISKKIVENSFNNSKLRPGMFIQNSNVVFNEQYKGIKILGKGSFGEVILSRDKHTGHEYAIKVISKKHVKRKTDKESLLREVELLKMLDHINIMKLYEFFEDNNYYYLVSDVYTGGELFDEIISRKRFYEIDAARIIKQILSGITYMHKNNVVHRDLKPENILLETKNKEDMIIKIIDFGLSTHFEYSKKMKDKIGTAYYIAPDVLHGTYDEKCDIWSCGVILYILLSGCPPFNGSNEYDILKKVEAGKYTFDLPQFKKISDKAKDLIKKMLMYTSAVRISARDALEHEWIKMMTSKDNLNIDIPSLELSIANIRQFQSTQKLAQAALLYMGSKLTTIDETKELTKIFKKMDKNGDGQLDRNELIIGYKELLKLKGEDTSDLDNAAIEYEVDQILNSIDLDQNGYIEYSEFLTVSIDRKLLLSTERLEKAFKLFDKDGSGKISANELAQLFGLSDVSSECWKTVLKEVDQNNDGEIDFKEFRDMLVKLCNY

As a reminder, the inhibition is the change of the read-out against control, counted positive when it falls. Turning to `Cc1cc(CNCCCCCNCc2cccc([N+](=O)[O-])c2)ccc1O`, the growth inhibition in experiment [1] was -2%; in experiment [4], 98% (active). Also, the values for the inhibition in experiment [2] and in experiment [3] were 14% and 0%, respectively. Also, the result in experiment [5], in experiment [6], in experiment [7] and in experiment [8] was inactive.
`Cc1cc2c(NC(=O)NC3CCN(CCc4ccccc4Cl)CC3)cccc2cn1`: the results for the growth inhibition in experiment [1] and in experiment [4] were 46% and 102% (active), respectively. In addition, the inhibition in experiment [2] was 13%; in experiment [3], 0%. In addition, the outcome in experiment [5], in experiment [6], in experiment [7] and in experiment [8] was inactive.
With `CO/C(=C\C=C\c1cc2cc(Cl)c(Cl)cc2[nH]1)C(=O)NCCCCN1CCN(c2ccccc2OC)CC1`, the growth inhibition is 96% (active) in experiment [1] and 100% (active) in experiment [4]. For the same compound, the inhibition in experiment [2] is 55% (active); in experiment [3] it was -1%. Further, the outcome in experiment [5], in experiment [6], in experiment [7] and in experiment [8] was inactive.
Take `Cc1cc(N[C@@H](Cc2ccccc2)C(=O)NCc2cccs2)nc(NCCc2cccnc2)n1`: the growth inhibition in experiment [1] is 38%; in experiment [4], 84% (active). Besides, the inhibition in experiment [2] is 10%; in experiment [3], -4%. Further, the outcome in experiment [5], in experiment [6], in experiment [7] and in experiment [8] was inactive.
For the compound `O=S(=O)(c1c(Cl)cc(Cl)cc1Cl)N1CCCCC(c2ccc(C(F)(F)F)cc2)=N1`, the results for the growth inhibition in experiment [1] and in experiment [4] were 99% (active) and 98% (active), respectively. The inhibition in experiment [2] was 6%; in experiment [3], -5%. Moreover, the outcome in experiment [5], in experiment [6], in experiment [7] and in experiment [8] was inactive.
As to `Cc1cc(F)ccc1Nc1nc(N(C)c2ccccc2)c2cc(OCCCN(C)C)ccc2n1`, the figures for the growth inhibition in experiment [1] and in experiment [4] were 49% and 100% (active), respectively. In addition, the figures for the inhibition in experiment [2] and in experiment [3] were 31% and 4%, respectively. In addition, the outcome in experiment [5], in experiment [6], in experiment [7] and in experiment [8] was inactive.
On to `COc1ccc2nccc(N3CCCN(CCNCc4ccc5c(n4)NC(=O)CS5)CC3)c2n1`, for which the growth inhibition was 10% in experiment [1] and 100% (active) in experiment [4]. For the same compound, the inhibition in experiment [2] is 8%; in experiment [3], -2%. The result in experiment [5], in experiment [6], in experiment [7] and in experiment [8] was inactive.
For the compound `COc1ccc2c(ccc3c2ncc2c(=O)n(-c4ccccc4)[nH]c23)c1`, the values for the growth inhibition in experiment [1] and in experiment [4] were 92% (active) and 95% (active), respectively. Moreover, the inhibition is -2% in experiment [2] and 4% in experiment [3]. Moreover, the outcome in experiment [5], in experiment [6], in experiment [7] and in experiment [8] was inactive.
Consider `Nc1nc(N)c2cc(Sc3ccc4ccccc4c3)ccc2n1`, for which the growth inhibition in experiment [1] is 92% (active); in experiment [4], 95% (active). Moreover, the figures for the inhibition in experiment [2] and in experiment [3] were 66% (active) and 0%, respectively. Besides, the result in experiment [5], in experiment [6], in experiment [7] and in experiment [8] was inactive.
As to `CC(Oc1ccc(Cl)cc1)C(=O)Nc1cc(C(F)(F)F)ccc1-n1cncn1` (stereo not given), the values for the growth inhibition in experiment [1] and in experiment [4] were 98% (active) and 99% (active), respectively. Also, the figures for the inhibition in experiment [2] and in experiment [3] were -2% and 2%, respectively. For the same compound, the result in experiment [5], in experiment [6], in experiment [7] and in experiment [8] was inactive.
Consider `Cc1ccc(C(NC(=O)Cc2ccccc2)c2ccc3cccnc3c2O)cc1` (stereo not given), for which the growth inhibition was 77% (active) in experiment [1] and 94% (active) in experiment [4]. In addition, the inhibition in experiment [2] is 47%; in experiment [3] it was 6%. Further, the outcome in experiment [5], in experiment [6], in experiment [7] and in experiment [8] was inactive.
`Cc1cccc2[nH]c(-c3ccc(-c4ccc(CNCCCN5CCCC5=O)cc4)cc3)nc12`: the growth inhibition is 47% in experiment [1] and 100% (active) in experiment [4]. In addition, the figures for the inhibition in experiment [2] and in experiment [3] were 7% and -5%, respectively. Further, the outcome in experiment [5], in experiment [6], in experiment [7] and in experiment [8] was inactive.
In the case of `COc1cccc(-c2cnc(N)c(-c3nc4ccc(F)cc4[nH]3)c2)c1`, the growth inhibition in experiment [1] is 43%; in experiment [4], 97% (active). The inhibition in experiment [2] was 47%; in experiment [3] it was 5%. For the same compound, the outcome in experiment [5], in experiment [6], in experiment [7] and in experiment [8] was inactive.
As to `COc1ccc(S(=O)(=O)N(CCCN2CCN(C)CC2)Cc2csc(-c3ccc(CNCc4ccccc4)cc3)n2)cc1`, the growth inhibition is 86% (active) in experiment [1] and 88% (active) in experiment [4]. The inhibition is 10% in experiment [2] and 6% in experiment [3]. Moreover, the result in experiment [5], in experiment [6], in experiment [7] and in experiment [8] was inactive.
Regarding `CCc1nn2c(Nc3ccncc3)cc(C)nc2c1-c1ccccc1`, the growth inhibition in experiment [1] is 98% (active); in experiment [4], 100% (active). The inhibition was 4% in experiment [2] and 0% in experiment [3]. The result in experiment [5], in experiment [6], in experiment [7] and in experiment [8] was inactive.
As for `NC(N)=Nc1ccc(OCCCCCOc2ccc(N=C(N)N)c(Cl)c2)cc1Cl`, the growth inhibition in experiment [1] and in experiment [4] was 92% (active) throughout. Besides, the inhibition in experiment [2] is 18%; in experiment [3], 6%. Further, the result in experiment [5], in experiment [6], in experiment [7] and in experiment [8] was inactive.
On to `O=C(Nc1cccc(C(F)(F)F)c1)c1ccc(S(=O)(=O)NCC2CCCN(CC3CCCCC3)C2)cc1` (stereo not given), for which the growth inhibition in experiment [1] is 9%; in experiment [4], 95% (active). Moreover, the inhibition in experiment [2] was 26%; in experiment [3], -4%. The result in experiment [5], in experiment [6], in experiment [7] and in experiment [8] was inactive.
Regarding `O=C(CC(c1ccccc1)c1ccccc1O)N1CCOCC1` (stereo not given), the growth inhibition was 5% in experiment [1] and 84% (active) in experiment [4]. For the same compound, the inhibition in experiment [2] was 30%; in experiment [3], 0%. The result in experiment [5], in experiment [6], in experiment [7] and in experiment [8] was inactive.
Turning to `CC(C)C1C(O)=C(c2ccc3ccccc3c2)C(=O)N1CC1CCCCC1` (stereo not given), the growth inhibition is 43% in experiment [1] and 84% (active) in experiment [4]. The figures for the inhibition in experiment [2] and in experiment [3] were 11% and -3%, respectively. The result in experiment [5], in experiment [6], in experiment [7] and in experiment [8] was inactive.
Take `Cc1ccccc1C1CCN(C2CCC(NC(=O)c3ccc(-c4ccccc4F)o3)CC2)CC1` (stereo not given): the growth inhibition was 66% (active) in experiment [1] and 99% (active) in experiment [4]. The inhibition in experiment [2] is 42%; in experiment [3], 1%. Further, the result in experiment [5], in experiment [6], in experiment [7] and in experiment [8] was inactive.

For the origin of these results see PubChem BioAssay.
